Shown are actives, neighbours in structure and some others; about 13% of the full set was active somewhere.
CHX counter – counter-screen hit for Shiga toxin inhibitors, cycloheximide; cell reporter, cycloheximide protein synthesis inhibition counterscreen; max response, %; 300,000 compounds, 12% hits; in the data active means max response mostly above about 13%, no sharp cut-off; inactive means mostly below about 14%; further: read at 38.3 µM for the half of the compounds with a filed dose
Lassa entry inh – inhibitors of Lassa virus binding or cell entry. Lassa virus pseudotype entry inhibition, cell reporter. Potency, µM (series often up to 37.9 µM), usual class: inhibitors. 300,000 compounds, 1.2% hits. AID 540256; calls by dose curve; tested in HEK293 cells; further: nearly all actives have a fitted effect of over 50% in size
HCV inhibitor – HCV inhibition. Huh7.5.1 HCVcc-Cre infection, luciferase reporter, 44 h. Potency, µM (top dose mostly 41.8 µM), hits mostly inhibitors. 340,000 compounds, 3.4% hits; active means well fitted inhibition curve with a large enough effect; inconclusive means small, poorly fitted or top-dose-only effect, or another doubt; inactive means no such curve, though single readings can be large or run the other way
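Infectious HCV cell culture screen: compound-treated cells (1,000/well, pre-plated 4 h) are infected with HCVcc-Cre at roughly 0.5 moi and grown 44 h. Infection is quantified by luciferase signal after 15 min substrate incubation at room temperature.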
Marburg entry inh – inhibitors of Marburg virus binding or cell entry; Potency, µM (titrated, usually from 37.8 µM), usual class: inhibitors; AID 540276; 300,000 compounds, 1.8% hits; Marburg virus pseudotyped entry inhibition, cell reporter; calls by dose curve; tested in HEK293 cells
Shiga inhibitor – Shiga toxin inhibition. 290,000 compounds, 9.2% hits. Vero cells, Shiga toxin protein synthesis inhibition reporter. inhibition, % at 38.7 µM; in the data active means inhibition mostly above about 28%, no sharp cut-off; inactive means mostly below about 43%
FMDV inh – blocks foot and mouth disease virus. Potency, µM (doses to about 57.9 µM), usual class: inhibitors. FMDV antiviral cell-based qHTS. 410,000 compounds, 1.2% hits; calls by dose curve; tested in HEK293T cells; further: read-out not given here; nearly all actives have a fitted effect of over 45% in size
Each line names hits and unclear results; the compound was inactive in the other large screens.

CCc1ccc(CN(C(=O)Nc2cccc(Cl)c2)c2ccccn2)cc1	none (no result: CHX counter, HCV inhibitor, Shiga inhibitor)
CCCCNC(=S)Nc1ccc2nc(N3CCN(CC)CC3)cc(C)c2c1	HCV inhibitor 13µM, Marburg entry inh inconclusive
O=C(Nc1nc2ccc(Cl)cc2s1)c1ccco1	CHX counter 41.2, Lassa entry inh 11.2µM, Marburg entry inh inconclusive, Shiga inhibitor 62.3
COc1ccc2c(c1)C(c1ccc(C)o1)=NNC(c1cccnc1)=N2	Lassa entry inh inconclusive, HCV inhibitor inconclusive, Marburg entry inh inconclusive
COCCNC(=O)c1cc(Br)ccc1Cl	none
O=C(Nc1ccccc1)c1ccc(NCc2ccco2)c(S(=O)(=O)N2CCOCC2)c1	CHX counter 10.0, Lassa entry inh inconclusive
COc1ccc(S(=O)(=O)N2CCOCC2)cc1NC(=O)COC(=O)C1CCC1	none (no result: CHX counter, Shiga inhibitor)
CC(C)C[C@H]1CN(CCCC[C@H]2CNC(=O)C(=O)N2Cc2ccccc2)C(=O)C(=O)N1CCc1ccccc1	none (no result: CHX counter, Lassa entry inh, HCV inhibitor, Marburg entry inh, Shiga inhibitor)
O=C(OC1CCOC1=O)c1ccccc1C(=O)c1ccc(Cl)c([N+](=O)[O-])c1 (configuration not stated)	HCV inhibitor 11µM (no result: CHX counter, Lassa entry inh, Marburg entry inh, Shiga inhibitor)
CCn1ccnc1CN(C)Cc1nc(-c2cccc(Cl)c2)no1	CHX counter 30 (no result: Lassa entry inh)
COc1ccc(CNC(=O)C2CCCN2c2nc(C)c3ccccc3n2)cc1 (configuration not stated)	none (no result: CHX counter, Lassa entry inh, HCV inhibitor, Marburg entry inh, Shiga inhibitor)
O=C(Nc1cccc([N+](=O)[O-])c1)C(=O)N1CCCCC1	CHX counter 43.0, Shiga inhibitor 69.4 (no result: Lassa entry inh, Marburg entry inh)
N/C(CS(=O)(=O)c1ccccc1)=N\OC(=O)c1ccc(F)cc1	CHX counter 28, Marburg entry inh inconclusive, Shiga inhibitor 109
CCc1nc(SCc2ccc(OC)cc2)n[nH]1	CHX counter 30, Shiga inhibitor 32 (no result: Lassa entry inh, Marburg entry inh)
O=C(Cn1cnc2cc([N+](=O)[O-])ccc2c1=O)Nc1cccc(S(=O)(=O)N2CCCCC2)c1	HCV inhibitor 5.62µM, FMDV inh inconclusive (no result: CHX counter, Lassa entry inh, Marburg entry inh, Shiga inhibitor)
CC(C)Cn1c2ccccc2c2cc(C(=O)O)ccc21	none
O=C(CSc1ccsc1[N+](=O)[O-])Nc1cccc(F)c1	CHX counter 21.4 (no result: Lassa entry inh, Marburg entry inh)
Nc1ccc2ccccc2c1N=Nc1ccccc1	Lassa entry inh inconclusive, HCV inhibitor inconclusive (no result: CHX counter, Shiga inhibitor)
CCCS(=O)(=O)c1ncc(Cl)c(C(=O)N(Cc2ccccc2)Cc2ccco2)n1	Lassa entry inh inconclusive, Marburg entry inh inconclusive, FMDV inh 15.8µM (no result: HCV inhibitor)
Cc1cc(Cl)cc(C)c1OCCn1ccnc1	Lassa entry inh 3.55µM, Marburg entry inh 1.26µM
Cc1ccccc1-n1c(O)c(C=Nc2ccc3c(c2)OCO3)c(=O)[nH]c1=O	none
O=C(CCc1ccc(S(=O)(=O)N2CCOCC2)cc1)Nc1nccs1	none
CC(C(=O)OCC(=O)N1CCCCC1)N1C(=O)c2ccccc2C1=O (configuration not stated)	none (no result: CHX counter, Shiga inhibitor)
Cn1ccc(NC(=O)CCl)n1	CHX counter 29.5, Lassa entry inh inconclusive, HCV inhibitor inconclusive, Marburg entry inh inconclusive, FMDV inh inconclusive
COc1cccc(-c2ccc(NC(=O)C3CCCN(Cc4cc(C)[nH]n4)C3)cc2)c1 (configuration not stated)	HCV inhibitor inconclusive, Marburg entry inh inconclusive
COc1ccc(/C=C2/CCc3ccccc3C2=O)cc1OC	CHX counter 74.0, Lassa entry inh inconclusive, HCV inhibitor inconclusive, Shiga inhibitor 73.9
COC(=O)C1CCCCN1Cc1ccc2c(c1)CN(C(=O)c1ccc(F)cc1)CCO2 (configuration not stated)	none (no result: CHX counter, Lassa entry inh, HCV inhibitor, Marburg entry inh, Shiga inhibitor)
O=C(Nc1ccc2oc(-c3ccncc3)nc2c1)c1ccccc1	none
CN(C)c1ccc(NC(=O)Nc2cccc3ccccc23)cc1	CHX counter 36, Shiga inhibitor 77 (no result: Lassa entry inh, Marburg entry inh)
CC(=O)NC(CC(=O)NC12CC3CC(CC(C3)C1)C2)c1ccccc1 (configuration not stated)	Lassa entry inh inconclusive, HCV inhibitor inconclusive
C=C1C(=O)O[C@@H]2C[C@@H](C)[C@@H]3C=CC(=O)[C@@]3(C)[C@@H](OC(C)=O)[C@H]12	HCV inhibitor 2.8µM, FMDV inh 3.2µM (no result: Lassa entry inh, Marburg entry inh)
CC(C)C(NC(=O)c1c(F)cccc1F)C(=O)NCC(c1ccccc1)N(C)C (configuration not stated)	none (no result: Lassa entry inh, Marburg entry inh)
Oc1ccc(-c2nccc(-c3ccc(Cl)cc3)n2)cc1	CHX counter 52.9, Marburg entry inh inconclusive, Shiga inhibitor 123.1
COc1ccc(O)c(-c2cc(-c3cccc(Br)c3)n[nH]2)c1	CHX counter 31.7, Lassa entry inh inconclusive, HCV inhibitor inconclusive, Marburg entry inh inconclusive, Shiga inhibitor 29.1
Cc1ccc(-n2cc(CNCCn3nc(C)cc3C)c(-c3ccc(F)cc3)n2)cc1	Lassa entry inh inconclusive, HCV inhibitor inconclusive, Marburg entry inh inconclusive
CCOc1ccc(OCCC(=O)OCC(=O)Nc2cccc(S(=O)(=O)N3CCCCC3)c2)cc1	HCV inhibitor inconclusive (no result: CHX counter, Lassa entry inh, Marburg entry inh, Shiga inhibitor)
Cc1cc(C)c(S(=O)(=O)N2CCN(C(=O)c3c(C)nn(-c4ccccc4)c3Cl)CC2)c(C)c1	Lassa entry inh inconclusive, HCV inhibitor inconclusive, Marburg entry inh 14.1µM, FMDV inh 25.1µM (no result: CHX counter, Shiga inhibitor)
S=C(NC1CC1)N1CCN(C(=S)NC2CC2)CC1	CHX counter 28
Cc1ccc(OCCN(C)C(=O)c2cc(COc3ccc(F)cc3F)on2)cc1	CHX counter 12.6 (no result: HCV inhibitor)
O=C(CSc1nnc(Nc2ccccc2)s1)NCCN1C(=O)CSC1=O	none
C[C@@H]1CN([C@H](C)CO)C(=O)CCCn2nncc2CO[C@@H]1CN(C)C(=O)C1CCCCC1	none (no result: CHX counter, Lassa entry inh, HCV inhibitor, Marburg entry inh, Shiga inhibitor)
Cc1cccc(NC(=S)NNc2ncc(C(F)(F)F)cc2Cl)c1	Lassa entry inh 18.4µM, HCV inhibitor 11.2µM, Marburg entry inh inconclusive, FMDV inh inconclusive
CC(C)(C)c1ccc([C@@H](O)CCCN2CCC(C(O)(c3ccccc3)c3ccccc3)CC2)cc1	none (no result: CHX counter, Lassa entry inh, HCV inhibitor, Shiga inhibitor, FMDV inh)
Cc1ccc(NNC(=O)c2ccno2)c(C)c1	Lassa entry inh inconclusive, HCV inhibitor inconclusive, Marburg entry inh 8.9µM
CCOc1ccc(OCCn2nnc3ccccc3c2=O)cc1	CHX counter 36.7, Marburg entry inh inconclusive, Shiga inhibitor 58.5
C/C(=N\Nc1ccc(C(=O)O)cc1)c1ccc(-n2ccnc2)cc1	CHX counter 73.6, Lassa entry inh inconclusive, Shiga inhibitor 88.1
O=C(O)CCCSc1nccn1-c1ccccc1	none
Cc1csc(SCC(=O)Nc2nc(-c3ccccc3)cs2)n1	CHX counter 13.2
C=CCn1c2ccccc2c2nnc(SCC(=O)Nc3c(C)n(C)n(-c4ccccc4)c3=O)nc21	HCV inhibitor inconclusive
